Bioassay records deposited in PubChem BioAssay by National Center for Advancing Translational Sciences (NCATS).
This is one part of a sample in which hits are shown more often than they occur.
AMA1-RON2 inh – AMA1-RON2 (P. falciparum) interaction inhibition. AID 720542. actives 0.2% (n = 360,000). AlphaScreen AMA1-biotinylated RON2 peptide binding. Potency, µM (titrated, usually from 58.2 µM), without a hit: at the highest dose activity change, negative = inhibition, actives largely listed as inhibitors;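 also: potency is read from the fitted curve at half-maximal effect; 0% = vehicle wells and -100% = peptide control; nearly all actives have a fitted effect of over 45% in size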
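AMA1 (3D7) with his tag at 25 nM final met compounds first, then biotinylated RON2 peptide at 25 nM; detection used donor plus acceptor beads, 10 µg/mL apiece, read by AlphaScreen after 30 min at room temperature.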
Shiga toxin inh – blocks Shiga toxin action in Vero cells; Vero cells, Shiga toxin protein synthesis inhibition reporter; inhibition, % at 38.7 µM; actives 9.2% (n = 290,000); AID 2315; in the data active = inhibition mostly above about 28%, no sharp cut-off; inactive = mostly below about 43%; also: 0% is about no effect
Cycloheximide cs – counter-screen for Shiga toxin inhibitors: cycloheximide protein synthesis inhibition; cell reporter, cycloheximide protein synthesis inhibition counterscreen; actives 12% (n = 300,000); AID 2314; max response, %; in the data active = max response mostly above about 13%, no sharp cut-off; inactive = mostly below about 14%; also: read at 38.3 µM for the half of the compounds with a filed dose; 0% is about no effect
SARS PLpro yeast – blocks SARS-CoV papain-like protease in a yeast assay | S. cerevisiae expressing SARS-CoV PLpro, growth rescue | Potency, µM (titrated, usually from 32.9 µM), for inactives: at the highest dose activity, positive = growth rescue, usual class: activators | actives 0.19% (n = 330,000); calls by dose curve; also: potency is read from the fitted curve at half-maximal effect; 0% is about no effect; nearly all actives have a fitted effect of over 55% in size
AmpC detergent – AmpC beta-lactamase inhibition with detergent present | AmpC hydrolysis of nitrocefin, absorbance 480 nm, 0.01% Triton | Potency, µM (titrated, usually from 114 µM), for the others: top-dose activity change, negative = inhibition, usual class: inhibitors | actives 0.041% (n = 370,000);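 also: potency is read from the fitted curve at half-maximal effect; 0% = no-compound wells and -100% = no-enzyme wells; nearly all actives have a fitted effect of over 25% in size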
Target sequence (P00811 whole entry, looked up): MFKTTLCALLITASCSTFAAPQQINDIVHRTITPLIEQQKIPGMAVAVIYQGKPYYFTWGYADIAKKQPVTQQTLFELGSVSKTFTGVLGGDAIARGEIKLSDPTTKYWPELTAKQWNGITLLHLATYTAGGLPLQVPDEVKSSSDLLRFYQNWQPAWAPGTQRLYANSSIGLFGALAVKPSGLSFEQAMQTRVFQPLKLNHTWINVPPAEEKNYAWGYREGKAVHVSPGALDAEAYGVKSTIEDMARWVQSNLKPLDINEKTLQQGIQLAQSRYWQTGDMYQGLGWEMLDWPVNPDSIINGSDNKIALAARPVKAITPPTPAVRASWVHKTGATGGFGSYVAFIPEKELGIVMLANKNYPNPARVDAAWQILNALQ
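AmpC (5.3 nM in the dispensed reagent) in 20 mM phosphate pH 7.0 with 0.01% (detergent screen) or 0.0001% Triton X-100 was preincubated with compounds for 15 min at room temperature. Nitrocefin was then added from an 800 uM solution, and hydrolysis was followed at 480 nm.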
AmpC inh no detg – blocks E. coli AmpC beta-lactamase in detergent-free assay; P00811; Potency, µM (titrated, usually from 57.1 µM), for the others: at the highest dose activity change, negative = inhibition, hits mostly inhibitors; AID 485341; actives 0.52% (n = 330,000); AmpC nitrocefin hydrolysis, absorbance 480 nm, 0.0001% Triton;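 also: potency is read from the fitted curve at half-maximal effect; plate controls were no compound for no effect and no enzyme for full effect; nearly all actives have a fitted effect of over 20% in size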
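20 mM phosphate pH 7.0 + 0.01% (detergent screen) or 0.0001% Triton X-100; 5.3 nM AmpC reagent; cpd preinc 15 min RT; nitrocefin (800 uM stock) to start; A480 q20 s × 4 min; Activity was normalised to no-enzyme and no-compound control wells.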
* = called active by the depositor. Unless noted, calls follow the shape of the dose curve; as a rule, active = well fitted curve in the direction sought with a large enough effect; inconclusive = small, poorly fitted or top-dose-only effect, or another doubt; inactive = no such curve, though single readings can be large; an effect the other way counts as inactive or inconclusive.

`CC(=O)C1CCCN(C(=O)c2ccc3oc(CCc4ccccc4)nc3c2)C1` (centres undefined) gave AMA1-RON2 inh -2%, Shiga toxin inh 89*, Cycloheximide cs 36*, SARS PLpro yeast -20%, AmpC detergent inconclusive and AmpC inh no detg 68%.
`CC(C)C(=O)Nc1ccc(-c2ccc3nncn3n2)cc1` gave AMA1-RON2 inh -1%, Shiga toxin inh 18, Cycloheximide cs 12, SARS PLpro yeast 2%, AmpC detergent -8% and AmpC inh no detg -14%.
Screening Cc1cccc(NC(=O)c2cccc(C(=O)Nc3cccc(C)c3)c2)c1 returned AMA1-RON2 inh 2%, Shiga toxin inh -2, Cycloheximide cs -4, SARS PLpro yeast 5%, AmpC detergent -6% and AmpC inh no detg -29%.
COc1ccc(C2NN=C(c3ccc(C)cc3)S2)cc1 (centres undefined) was read as AMA1-RON2 inh 16%, Shiga toxin inh 106*, Cycloheximide cs 57*, SARS PLpro yeast -1%, AmpC detergent -4% and AmpC inh no detg -18%.
Screening COCC(=O)Nc1c(C(=O)Nc2ccc3c(c2)OCCO3)oc2ccccc12 returned AMA1-RON2 inh -3%, Shiga toxin inh 93*, Cycloheximide cs 36*, SARS PLpro yeast 1%, AmpC detergent -4% and AmpC inh no detg 16%.
`CCOC(=O)c1cccc(NC(=O)c2cc3sccc3n2C)c1` gave AMA1-RON2 inh -12%, Shiga toxin inh 46*, Cycloheximide cs 39*, SARS PLpro yeast -7%, AmpC detergent -2% and AmpC inh no detg -27%.
Screening c1ccc(-c2n[nH]c(-c3ccccn3)n2)nc1 returned AMA1-RON2 inh inconclusive, Shiga toxin inh 62*, Cycloheximide cs 33*, SARS PLpro yeast 2%, AmpC detergent inconclusive and AmpC inh no detg -6%.
Cc1ccc(-c2csc(-c3nc(-c4ccc(Br)s4)cs3)n2)cc1 was read as AmpC detergent -2%.
`COc1ccc(C2CC(c3c(-c4ccccc4)c4cc(Cl)ccc4[nH]c3=O)=NN2S(C)(=O)=O)cc1OC` (centres undefined) gave AMA1-RON2 inh 13%, Shiga toxin inh -5, Cycloheximide cs -1, SARS PLpro yeast 2%, AmpC detergent -10% and AmpC inh no detg 52%.
`CN/N=C(\Cc1nc2ccccc2[nH]1)c1ccc([N+](=O)[O-])cc1` gave AMA1-RON2 inh 23%, Shiga toxin inh 57*, Cycloheximide cs 32*, SARS PLpro yeast -6%, AmpC detergent 2% and AmpC inh no detg -37%.
`COCC1CCN(C(=O)c2cc(COc3ccc(C)c(C)c3)on2)C1` (centres undefined) gave AMA1-RON2 inh 2%, Shiga toxin inh 12, Cycloheximide cs 10, SARS PLpro yeast -7%, AmpC detergent 7% and AmpC inh no detg 131%.
Screening COc1ccc(C(=O)N2CCCCCC2)cc1OC1CCN(C(C)C)CC1 returned AMA1-RON2 inh -16%, Shiga toxin inh -23, Cycloheximide cs -2, SARS PLpro yeast -5%, AmpC detergent 2% and AmpC inh no detg -16%.
Screening O=C(CCc1nc2sc3c(c2c(=O)[nH]1)CCCC3)N1CCN(c2ccccc2)CC1 returned AMA1-RON2 inh -5%, SARS PLpro yeast 2%, AmpC detergent -8% and AmpC inh no detg 0%.
For Cc1ccc(COCCN2CCN(S(=O)(=O)c3ccc(C)cc3)CCC2=O)cc1 the results were AMA1-RON2 inh 2%, Shiga toxin inh 14, Cycloheximide cs -5, SARS PLpro yeast -8%, AmpC detergent inconclusive and AmpC inh no detg 163%.
For O=C(CSc1ccccn1)N1CCc2ccccc21 the results were AMA1-RON2 inh -13%, Shiga toxin inh 116*, Cycloheximide cs 40*, SARS PLpro yeast -2%, AmpC detergent 2% and AmpC inh no detg -46%.
Screening CCCc1nn2c(=O)cc(COC(=O)c3ccc(NC(=O)CCc4ccccc4)cc3)nc2s1 returned AmpC detergent 1%.
Screening CCN(CC)c1ccc(-c2nn3c(-c4ccccc4OC)nnc3s2)cc1 returned AMA1-RON2 inh 9%, Shiga toxin inh 18, Cycloheximide cs -1, SARS PLpro yeast -18%, AmpC detergent -4% and AmpC inh no detg 97%.
N/C(CS(=O)(=O)c1ccccn1)=N\OC(=O)c1ccc(Cl)cc1 was read as AMA1-RON2 inh inconclusive, Shiga toxin inh 35, Cycloheximide cs 26*, SARS PLpro yeast 1%, AmpC detergent 6% and AmpC inh no detg -4%.
For COCCn1c(SCC(=O)c2ccccc2)nc2c(c1=O)SCC2 the results were AMA1-RON2 inh 1%, Shiga toxin inh -25, Cycloheximide cs -2, SARS PLpro yeast 2%, AmpC detergent -3% and AmpC inh no detg -17%.
`CN1CCN(C(=O)COc2ccc3ccccc3c2)CC1` gave AMA1-RON2 inh 0%, Shiga toxin inh 31*, Cycloheximide cs 14*, SARS PLpro yeast 0%, AmpC detergent 4% and AmpC inh no detg -6%.
`O=C(Cc1ccc(F)cc1)Nc1ccccc1N1CCCC1` gave AMA1-RON2 inh 8%, Shiga toxin inh 26, Cycloheximide cs -1, SARS PLpro yeast 1%, AmpC detergent 2% and AmpC inh no detg -3%.
Screening CCC1C(O)=C(c2ccccn2)C(=N)N1c1ccccc1 (centres undefined) returned AMA1-RON2 inh 10%, Shiga toxin inh 10, Cycloheximide cs 14, SARS PLpro yeast -3%, AmpC detergent inconclusive and AmpC inh no detg -35%.
For COc1ccc(CNC(=O)c2ccc(-c3ccccc3)cc2)cc1 the results were AMA1-RON2 inh -4%, Shiga toxin inh 79*, Cycloheximide cs 45*, SARS PLpro yeast 3%, AmpC detergent 2% and AmpC inh no detg -8%.
Fc1ccc(-n2c(-c3ccc4c(c3)OCO4)n[nH]c2=S)cc1Cl was read as AMA1-RON2 inh 90%, Shiga toxin inh 13, Cycloheximide cs 11*, SARS PLpro yeast -3%, AmpC detergent -6% and AmpC inh no detg -22%.
COc1ccc(-c2ccc(CNCc3ccccn3)o2)cc1Cl was read as Shiga toxin inh 9, Cycloheximide cs 13*, SARS PLpro yeast 3%, AmpC detergent inconclusive and AmpC inh no detg 30%.
COc1ccc(/C=C/c2nnc(NC(C)=O)s2)cc1 was read as AMA1-RON2 inh 1%, Shiga toxin inh 72*, Cycloheximide cs 35*, SARS PLpro yeast -1%, AmpC detergent -9% and AmpC inh no detg -11%.
`Nc1ccc(-n2cnc3cc([N+](=O)[O-])ccc32)cc1` gave AMA1-RON2 inh 2%, Shiga toxin inh 97*, Cycloheximide cs 18*, SARS PLpro yeast 2%, AmpC detergent inconclusive and AmpC inh no detg -11%.
C/C(CC(=O)Nc1ccccc1C)=N\NC(=O)Cc1csc(N)n1 was read as AMA1-RON2 inh 75%, Shiga toxin inh 62*, Cycloheximide cs 41*, SARS PLpro yeast 7%, AmpC detergent 2% and AmpC inh no detg -18%.
Screening Cc1sc2c(c1C)CN(C(C)(C)C)CN2C(=O)c1ccccc1 returned AMA1-RON2 inh 0%, Shiga toxin inh 91*, Cycloheximide cs 38*, SARS PLpro yeast -7%, AmpC detergent inconclusive and AmpC inh no detg -24%.
For O=C(CC(C(=O)O)c1ccc(Cl)cc1)c1ccccc1 (centres undefined) the results were AMA1-RON2 inh 19%, Shiga toxin inh -15, Cycloheximide cs 5, SARS PLpro yeast 0%, AmpC detergent 1% and AmpC inh no detg -21%.
Screening CNC(=O)CS(=O)CC(=O)Nc1cc(OC(C)C)c(Cl)cc1Cl (centres undefined) returned AMA1-RON2 inh -9%, Shiga toxin inh -1, Cycloheximide cs -2, SARS PLpro yeast -2%, AmpC detergent 5% and AmpC inh no detg -3%.
